# Results as given in PubChem BioAssay AID623891 (Vanderbilt Specialized Chemistry Center, 2012).
# Calls of active or inactive are those of the source.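 How the source made its calls: active means fold shift of 2 or more as potentiator, or 0.5 or less as blocker, so actives lie on both sides; inactive means fold shift between 0.5 and 2.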
# Molecular target: Metabotropic glutamate receptor 6 (Homo sapiens) (UniProt O15303)
# Test: off-target activity at human mGlu6, profiling panel, selectivity assay for mGlu4 lead optimization, cell-based, thallium flux (AID 623891)
# Settings: mGlu6 cells, glutamate CRC fold shift, at 10 µM
# Metabotropic glutamate receptor 6 (Homo sapiens), sequence (O15303 whole entry, looked up): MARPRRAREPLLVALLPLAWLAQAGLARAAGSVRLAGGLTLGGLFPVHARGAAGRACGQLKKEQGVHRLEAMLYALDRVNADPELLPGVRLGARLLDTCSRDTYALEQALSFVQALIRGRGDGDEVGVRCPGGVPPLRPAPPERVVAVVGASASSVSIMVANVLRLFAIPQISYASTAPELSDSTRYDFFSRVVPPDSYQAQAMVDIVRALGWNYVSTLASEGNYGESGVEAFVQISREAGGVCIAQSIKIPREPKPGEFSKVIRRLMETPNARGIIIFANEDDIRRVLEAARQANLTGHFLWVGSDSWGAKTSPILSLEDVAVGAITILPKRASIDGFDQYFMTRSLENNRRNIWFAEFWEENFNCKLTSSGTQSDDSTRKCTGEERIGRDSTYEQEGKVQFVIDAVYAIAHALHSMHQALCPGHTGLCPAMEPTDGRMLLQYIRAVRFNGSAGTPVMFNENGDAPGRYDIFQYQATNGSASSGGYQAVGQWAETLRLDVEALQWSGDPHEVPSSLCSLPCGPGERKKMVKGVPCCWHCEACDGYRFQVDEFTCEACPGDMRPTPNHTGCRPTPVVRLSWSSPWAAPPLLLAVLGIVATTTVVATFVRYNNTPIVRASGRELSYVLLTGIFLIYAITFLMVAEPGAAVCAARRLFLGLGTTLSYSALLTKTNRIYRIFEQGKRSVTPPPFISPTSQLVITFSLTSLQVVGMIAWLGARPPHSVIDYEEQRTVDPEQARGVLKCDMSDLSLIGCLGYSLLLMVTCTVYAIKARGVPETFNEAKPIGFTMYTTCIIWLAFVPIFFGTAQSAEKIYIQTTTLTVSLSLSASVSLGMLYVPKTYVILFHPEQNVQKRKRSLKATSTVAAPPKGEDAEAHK
smiles,measurement,value
O=C(Nc1cccc(Cl)c1)c1ccccn1,fold shift,4.27 (active)
